Assay outcomes (PubChem)
Shown are actives, neighbours in structure and some others; about 5% of the full set was active somewhere.
Tb PYK inh: qHTS of Trypanosoma Brucei Inhibitors. pyruvate kinase (Trypanosoma brucei), Q57TT1. TbPYK enzyme, Kinase-Glo Plus ATP luminescence, 45 min. Potency, µM (doses to about 76.8 µM), for the others: at the highest dose activity, negative = inhibition, actives largely listed as inhibitors. actives 0.12% (n = 410,000). AID 624173, 2012; note: potency is the fitted concentration of half-maximal effect; nearly all actives have a fitted effect of over 50% in size
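Glycolytic pyruvate kinase of T. brucei was incubated with substrate, test compound and 130 uM ADP for 45 minutes at room temperature. Luminescent Kinase-Glo Plus signal was measured after 10 minutes.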
HCMV antiviral: qHTS Assay for inhibitors of the human cytomegalovirus (HCMV); HFF cells, HCMV-luciferase reporter, 72 h; hits give low values; activity change, negative = inhibition, % at 57.5 µM; actives 4.5% (n = 410,000); AID 1259415, 2018; in the data active = activity change below about -60%; inconclusive = no clear call, values can overlap the other calls; inactive = above about -39%
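Inhibition of viral replication was scored as loss of reporter luminescence in HFFs infected with HCMV-luciferase (MOI 1 PFU/cell) for 72 h; compounds tested at 2 doses, normalized to buffer and Salinomycin controls.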
VACV mCherry inh: qHTS for Stage-Specific Inhibitors of Vaccinia Orthopoxvirus: mCherry Reporter Primary qHTS; Vaccinia virus mCherry reporter infection, fluorescence; Potency, µM (titrated, usually from 36.5 µM), for inactives: top-dose activity change, negative = inhibition, hits mostly inhibitors; actives 0.63% (n = 310,000); AID 720579, 2013; calls by dose curve; tested in A549 cells; note: potency is the fitted concentration of half-maximal effect; nearly all actives have a fitted effect of over 35% in size
LmPK inhibitor: qHTS Assay for Inhibitors of Leishmania Mexicana Pyruvate Kinase (LmPK) | Q27686 | Potency, µM (titrated, usually from 57.5 µM), for the others: at the highest dose activity change, negative = inhibition, actives largely listed as inhibitors | actives 0.37% (n = 290,000) | AID 1721, 2009 | purified LmPK, Kinase-Glo ATP luminescence, 1 h; note: potency is the fitted concentration of half-maximal effect
Target sequence (Q27686 whole entry, looked up): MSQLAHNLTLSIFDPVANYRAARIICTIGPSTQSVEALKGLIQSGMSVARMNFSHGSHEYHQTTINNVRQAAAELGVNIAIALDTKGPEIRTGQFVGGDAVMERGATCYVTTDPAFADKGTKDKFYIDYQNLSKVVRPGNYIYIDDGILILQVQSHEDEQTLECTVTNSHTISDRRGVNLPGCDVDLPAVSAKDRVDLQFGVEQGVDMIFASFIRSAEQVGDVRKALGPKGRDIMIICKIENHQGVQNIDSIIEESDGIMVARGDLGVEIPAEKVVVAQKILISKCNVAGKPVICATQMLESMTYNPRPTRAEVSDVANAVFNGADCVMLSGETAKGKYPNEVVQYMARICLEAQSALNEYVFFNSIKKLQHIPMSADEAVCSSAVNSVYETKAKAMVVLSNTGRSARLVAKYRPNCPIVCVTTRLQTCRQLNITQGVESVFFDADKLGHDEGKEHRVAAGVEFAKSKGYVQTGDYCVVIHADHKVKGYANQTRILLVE
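Purified LmPK (0.1 nM) converted ADP (0.1 mM) to ATP with PEP (0.5 mM) in imidazole buffer pH 7.2 with KCl and MgCl2, 1 h at room temperature. ATP was read by Kinase-Glo luminescence; data normalized to uninhibited and no-enzyme controls.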
Vaccinia Venus: qHTS for Stage-Specific Inhibitors of Vaccinia Orthopoxvirus: Venus Reporter Primary qHTS; Vaccinia virus Venus reporter expression, fluorescence; Potency, µM (doses to about 36.5 µM), inactives show at the highest dose activity change, negative = inhibition, most hits filed as inhibitors; actives 0.46% (n = 330,000); calls by dose curve; tested in A549 cells; note: potency is the fitted concentration of half-maximal effect; nearly all actives have a fitted effect of over 30% in size
* = called active by the depositor; i = inactive; ? = inconclusive; . = no result shown; ! = not confirmed by another sample; [ ] = dose if it differs, or a comment. Unless noted, calls come from the whole dose curve; as a rule, active = well fitted curve in the direction sought with a large enough effect; inconclusive = small, poorly fitted or top-dose-only effect, or another doubt; inactive = no such curve, though single readings can be large; an effect the other way counts as inactive or inconclusive. % is set by controls: 0 for no effect and ±100 for the full control effect.

SMILES | Tb PYK inh | HCMV antiviral | VACV mCherry inh | LmPK inhibitor | Vaccinia Venus
CN(CC1CCCO1)S(=O)(=O)c1ccc(C(=O)Nc2nc3cc4c(cc3s2)OCO4)cc1 (stereo not given) | 1% | -85* | -14% | 0% | -16%
NC(=O)CC(NC(=O)c1ccccc1)c1ccc(N2CCC(Cc3ccccc3)CC2)c([N+](=O)[O-])c1 (stereo not given) | -8% | -67* | -22% | -4% | ?
Cc1cccc(N2CCN(C(=O)Cn3c(C)c4cnn(-c5ccccc5)c(=O)c4c3C)CC2)c1C | -2% | -81* | ? | . | -26%
O=C(COC(=O)c1ccc([N+](=O)[O-])o1)Nc1cccc(S(=O)(=O)N2CCCCC2)c1 | 4% | ? | i | 4% | -8%
O=[N+]([O-])c1ccccc1/C=N/NC1=NCCN1 | 2% | 14 | -7% | . | -7%
Nc1nonc1-n1nnc(C(=O)N/N=C/c2cc(Br)ccc2O)c1CNc1ccccc1 | -7% | -93* | -14% | -9% | -5%
CCc1cc(-c2n[nH]c(=S)n2CC)cs1 | 10µM* | -13 | -13% | -22% | -9%
O=C1NC(Cc2ccccc2)c2nc3cc(Cl)ccc3c(=O)n2-c2ncccc21 (stereo not given) | -3% | -67* | -4% | . | ?
CCN(C(=O)CC(C)C)c1nnc(Cn2nnc3ccccc32)s1 | -4% | -36 | ? | -10% | -20%
O=C(NCc1ccccc1C(F)(F)F)C1CC(c2ccc(C(F)(F)F)cc2)=NO1 (stereo not given) | -3% | ? | i | 1% | -7%
O=c1oc2ccccc2c(N2CCN(c3ccc(F)cc3)CC2)c1CN1CCCC1 | -1% | -20 | -14% | . | -7%
Cc1cc(N2CCN(S(=O)(=O)c3ccc(Br)cc3)CC2)n2ncnc2n1 | 2% | -6 | 5% | 4% | -6%
CCN1CCN(C(c2cccc(OC)c2OC)c2nnnn2Cc2ccco2)CC1 (stereo not given) | -1% | -83* | -5% | -6% | -2%
CC(NC(=O)c1ccco1)C(=O)N1CCN(c2cccc(Cl)c2)CC1 (stereo not given) | 3% | -27 | . | . | .
COc1cccc(N/C(SCc2ccccc2Cl)=C(/C#N)C(=O)NCc2cccs2)c1 | 1% | -39 | ? | 0% | -16%
CCCS(=O)(=O)c1c(S(=O)(=O)CCC)c2cc(C(C)(C)C)ccn2c1C(=O)c1ccccc1 | -5% | -64* | -9% | . | -10%
O=c1cc(CN2CCN(c3ccc(F)cc3)CC2)c2cc3c(cc2o1)CCCC3 | -2% | -62* | . | -1% | .
Cc1ccc(-c2nnc(Nc3ccc(C(=O)N(C)C)cc3)c3ccccc23)cc1S(=O)(=O)NC(C)(C)CO | -1% | -16 | -1% | -1% | -4%
COCC(C)NC(=S)NC(=O)c1cc(S(=O)(=O)N2CCOCC2)ccc1C (stereo not given) | -8% | ? | i | 3% | -13%
C=Cc1ccc(Cn2c(C(=O)O)c(CNCc3ccccc3)c3ccc(C)cc32)cc1 | -4% | -102* | ? | . | 13µM*
O=C(COc1ccccc1[N+](=O)[O-])N1CCC(Cc2ccccc2)CC1 | 1% | -21 | 8% | -5%[11.5 µM] | -4%
O=C(CN1CCOCC1)c1cccc2ccccc12 | 1% | 65 | 3% | 2% | 1%
Cc1ccc(OCc2nc(-c3ccccn3)no2)c(Br)c1 | -3% | 0 | . | 16µM* | .
CCN(CC)CC(O)Cn1c2ccccc2c2ccccc21 (stereo not given) | 2% | ? | . | -8% | -14%
CC(C)(C)C1CCC(C(=O)OCC(=O)Nc2ccc3[nH]c(=O)[nH]c3c2)CC1 (stereo not given) | -4% | -72* | -1% | 1% | -24%
C[C@@H]1CN([C@@H](C)CO)C(=O)c2cc(NS(=O)(=O)c3ccc(F)cc3)ccc2O[C@@H](C)CCCCO[C@H]1CN(C)C(=O)NC1CCCCC1 | -3% | -86* | -15% | . | ?
CCCc1cc(C(=O)Nc2cccnc2)no1 | 4% | 41 | 6% | 11µM* | 2%
